Hits are enriched below; roughly 1.1% of the tested compounds scored in any of these assays.
FadD28 binding: blocks FadD28 binding to the bisubstrate probe. fluorescence polarization. inhibition, % at 12.5 µM. 360,000 compounds, 0.22% hits; in the data active = inhibition above about 8.5%, passing the limit was not always enough
PfHsp40 rescue: rescue of PfHsp40-mediated yeast toxicity. S. cerevisiae expressing PfHsp40, growth rescue, ATP luminescence. 340,000 compounds, 0.68% hits. growth rescue, % at 12.5 µM; in the data active = growth rescue above about 28%, passing the limit was not always enough;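 also: yeast W303a lacking pdr1 and pdr3 grown in galactose medium; growth measured after three days at 30 °C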
PrP 5UTR inh: suppresses PrP 5' UTR mRNA reporter expression | cell-based PrP 5' UTR mRNA reporter, plate reader | 340,000 compounds, 0.35% hits | inhibition, % (no concentration beside the values); in the data active = inhibition above about 52%; also: 0 = median of the neutral control wells
BioA inh: blocks M. tuberculosis BioA enzyme activity | inhibition, % at 9.99 µM | purified M. tuberculosis BioA enzyme, plate reader | AID 602481 | 360,000 compounds, 0.096% hits; in the data active = inhibition above about 40%
TcdB inh: TcdB glycohydrolase inhibition | TcdB glycohydrolase enzymatic assay, plate reader | inhibition, % at 9.99 µM | 350,000 compounds, 0.24% hits; in the data active = inhibition above about 10%
Numbers without * were called inactive.

How did Cc1ccc(S(=O)(=O)Nc2ccc3c(c2)C(=O)N(C)[C@@H]2CC[C@@H](CC(=O)O)O[C@@H]2CO3)cc1 do in these assays?
BioA inh: -0.7; TcdB inh: -0.4

Results for N[C@@H]1C[C@H]1c1ccccc1 ?
FadD28 binding: -0.9; PfHsp40 rescue: 44.4*; PrP 5UTR inh: 35.1; BioA inh: 1.2; TcdB inh: 1.5

How did Cc1ccc(-c2csc(NC(=O)c3cccc(C)c3)c2C(=O)O)cc1 do in these assays?
FadD28 binding: 0.8; PfHsp40 rescue: 59.6*; PrP 5UTR inh: -25.4; BioA inh: -2.7; TcdB inh: 6.0

How did CC(=O)C1=C(c2cccc([N+](=O)[O-])c2)N(C(C)=O)n2c(C)nnc2S1 do in these assays?
FadD28 binding: -2.7; PfHsp40 rescue: 82.4*; PrP 5UTR inh: -23.8; TcdB inh: -1.9

Results for C[C@H](CO)N1C[C@H](C)[C@H](CN(C)S(=O)(=O)c2ccc(Cl)cc2)Oc2c(NC(=O)C3CCOCC3)cccc2C1=O ?
BioA inh: 1.0; TcdB inh: 0.4

Results for Cc1cccc(NC(=O)CCNS(=O)(=O)c2cccc3nonc23)c1 ?
FadD28 binding: -2.1; PfHsp40 rescue: 0.4; PrP 5UTR inh: 7.6; BioA inh: 0.9; TcdB inh: 1.9

What do the screens show for `C/C(=N\OCC(=O)Nc1nc2ccccc2s1)c1ccccc1`?
FadD28 binding: -2.0; PfHsp40 rescue: 0.5; PrP 5UTR inh: -24.5; TcdB inh: 10.0*

Results for CC(=O)c1ccc2c(c1)C1C=CCC1C(c1cc3c(cc1Br)OCO3)N2 (centres undefined) ?
FadD28 binding: -2.7; PfHsp40 rescue: -0.9; PrP 5UTR inh: -18.6; BioA inh: 0.2; TcdB inh: 1.6

What do the screens show for `COc1cccc(S(=O)(=O)N2C[C@H](O)COC[C@H]3O[C@H](CC(=O)N4CCOCC4)CC[C@@H]32)c1`?
BioA inh: -0.8; TcdB inh: -1.3

Results for C[C@@H]1CN([C@H](C)CO)C(=O)c2cc(NC(=O)Cc3cn(C)c4ccccc34)ccc2O[C@H]1CN(C)C ?
BioA inh: -5.6; TcdB inh: -5.7

Results for CCc1sc(C(=O)Nc2ccccc2N2CCOCC2)cc1C ?
FadD28 binding: -0.2; PfHsp40 rescue: 107.5*; PrP 5UTR inh: -22.4; TcdB inh: 1.5

Results for O=C1CC(=O)N(Cc2ccco2)C(=S)N1 ?
FadD28 binding: 29.0*; PfHsp40 rescue: 2.9; PrP 5UTR inh: -17.1; BioA inh: -0.5

What do the screens show for `Cc1ccccc1OCC(O)Cn1c2ccccc2c2ccccc21` (centres undefined)?
FadD28 binding: -3.7; PfHsp40 rescue: 111.5*; PrP 5UTR inh: -16.5; BioA inh: -2.0; TcdB inh: 0.7

Results for C[C@@H]1CCCCO[C@H](CN(C)S(C)(=O)=O)[C@@H](C)CN([C@H](C)CO)C(=O)c2cc(NS(=O)(=O)c3ccccc3)ccc2O1 ?
BioA inh: -2.3; TcdB inh: 0.1

How did COCC(=O)Nc1ccc2c(c1)OC[C@@H](C)N(C(=O)c1cnccn1)C[C@@H](C)[C@@H](OC)CN(C)C2=O do in these assays?
BioA inh: 1.7; TcdB inh: -0.5

Results for CCOC(=O)c1sc(=S)[nH]c1C ?
FadD28 binding: -5.3; PfHsp40 rescue: 1.3; PrP 5UTR inh: -32.5; TcdB inh: 11.7*

How did O=C(CSc1ccc(-c2ccccn2)nn1)NC1CCCCC1 do in these assays?
FadD28 binding: -1.9; PfHsp40 rescue: 320.0*; PrP 5UTR inh: -24.6; TcdB inh: 1.8

What do the screens show for `CCCC(=O)N1C[C@H]2[C@@H](c3ccccc31)[C@@H](CO)N2C(=O)Nc1ccccc1`?
BioA inh: -1.7; TcdB inh: -0.6

What do the screens show for `CCCCCCCCOC(=O)C1=C(C)Nc2nnnn2C1c1cccs1` (centres undefined)?
FadD28 binding: -3.8; PfHsp40 rescue: 76.1*; PrP 5UTR inh: -19.8; BioA inh: 4.5

How did O=C(O)c1cc(N2N=C(C(F)(F)F)/C(=C/C=C/c3ccco3)C2=O)ccc1Cl do in these assays?
FadD28 binding: 77.2*; PfHsp40 rescue: 112.3*; PrP 5UTR inh: -26.4; TcdB inh: -2.0

Results for NNC(=O)CN1CCN(c2ncc(C(F)(F)F)cc2Cl)CC1 ?
FadD28 binding: -3.9; PfHsp40 rescue: 0.1; PrP 5UTR inh: -12.9; TcdB inh: -0.9

What do the screens show for `Cc1[nH]n(-c2ccccc2)c(=O)c1/C=N/NC(=O)c1cccc([N+](=O)[O-])c1`?
FadD28 binding: 0.0; PfHsp40 rescue: inconclusive; PrP 5UTR inh: -17.9; BioA inh: 0.0
